Test results published in PubChem BioAssay (NCI).
This is part of a sample that, as a whole, favours compounds with a hit. Of some 83,000 tested, about 20% had one in any assay.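 A percent growth of 40 corresponds to 60% growth inhibition; 0 means no net growth; -100 means all cells died. Active threshold: below 10.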 Values without a mark were called inactive. Calls of active or inactive are those of the source.

The compounds below were run on T-47D breast (assay: NCI-60 one-dose screen, 48 h (100 = growth as untreated, 0 = no growth, -100 = all killed)). Conditions: 10 µM unless noted.

Compound	growth
C=C(C)[C@@H]1CC[C@]2(COC(=O)c3cccnc3)CC[C@]3(C)[C@H](CC[C@@H]4[C@@]5(C)CCCN(C(=O)c6cccnc6)C(C)(C)[C@@H]5CC[C@]43C)[C@@H]12	31.3%
C=C1C(=O)O[C@H]2[C@H]1CC/C(CNC(=O)/C=C/c1cc(OC)c(OC)c(OC)c1)=C\CC[C@@]1(C)O[C@@H]21	-65% (active)
O=S(=O)(c1ccc(NCSc2nc3ccccc3s2)cc1)c1ccc(NCSc2nc3ccccc3s2)cc1	63.9%
COc1ccc(S(=O)(=O)Oc2ccc(-c3sc4cc(OS(=O)(=O)c5ccc(OC)cc5)ccc4c3C(=O)c3ccc(OCCN4CCCCC4)cc3)cc2)cc1	94.2%
Nc1nc(N)c2c(n1)NC(c1cccc(Nc3ccnc4cc(C(F)(F)F)ccc34)c1)CC(c1ccc(Cl)cc1)=N2 (stereo unspecified)	73.7%
COC(=O)[C@H]1Cc2c([nH]c3ccccc23)[C@H](c2ccc3c(c2)OCO3)N1	91.8%
[2H]C([2H])([2H])Oc1c(F)cccc1/C=C/C(=O)/C=C(O)/C=C/c1cccc(F)c1OC([2H])([2H])[2H]	83.8%
C=C(C)[C@@H]1CCC[C@]2(C(=O)OC)CC[C@]3(C)[C@@H](CC[C@@H]4[C@@]5(C)CCCNC(C)(C)[C@@H]5CC[C@]43C)[C@@H]12	75.9%
O=C(Nc1ncc(Cc2ccccc2)s1)c1ccc2c(c1)OCCO2	36%
COc1ccc(-c2cc(-c3ccc(Nc4nc(Nc5ccc(Cl)cc5)nc(Nc5ccc(Cl)cc5)n4)cc3)no2)cc1	70.7%
CNC(=O)c1cc(Oc2ccc3nc(NC(=O)NC(C)C)sc3c2)ccn1	64.3%
O=C1NCCS(=O)(=O)/C1=C\C=C\c1cccc(C(F)(F)F)c1	22.6%
NCCNc1ccc([N+](=O)[O-])cc1	106%
Clc1ccc2c(NCCCn3cnc4c(N5CCCC5)nc(Cl)nc43)ccnc2c1	85.6%
O=C(/C=C/c1ccc(Cl)cc1)c1ccc(Nc2ccnc3cc(Cl)ccc23)cc1	96.4%
Oc1c(Cl)cc(Cl)c2ccc(CN3CCNCC3)nc12	43.6%
O=C1c2ccccc2C(=O)c2cc(Cn3c[n+](Cc4ccc5ccccc5c4)c4ccccc43)ccc21	41.2%
CC(C)(C#N)c1cc(C(=O)Nc2cc(Nc3ncccc3-c3ncnc4nc[nH]c34)ccc2F)cc(C(F)(F)F)c1	52%

Compound	growth
CC(C)n1cc(C2=C(c3cccc4ccccc34)C(=O)NC2=O)c2cc(Br)ccc21	90%
O=CN1N=C(c2cccc(Nc3ccncc3)c2)CC1c1ccc2c(c1)OCO2 (stereo unspecified)	79.1%
CC(=O)Cc1nsc(NC(=O)c2cc(-c3cc(Cl)ccc3Cl)oc2C)n1	87.6%
O=C(O)COc1ccc(F)cc1	104%
CC(Cc1cccc2ccccc12)C(N)=O (stereo unspecified)	105%
NC(=N\N=C/c1ccc(Cl)cc1Cl)/C(N)=N\N=C/c1ccc(Cl)cc1Cl	10.8%
CCOC(=O)CC1C(CNC(=O)NC)OC(n2cnc3c(NC(=O)Nc4ccccc4)ncnc32)C1O[Si](C)(C)C(C)(C)C (stereo unspecified)	27.1%
CCc1ccc(Cc2cnc(NC(=O)c3cc(C)oc3C)s2)cc1	34.4%
CNc1nc2ncc(-c3c(C)noc3C)cc2n1Cc1ccccc1	54.1%
CCCCC1=C(Br)C(=O)c2ncccc2C1=O	71.2%
Cc1ccc2nc(/C=C/c3ccc(N(C)C)cc3)cc(C)c2c1	34.7%
CCN(CC)c1ccc(/C=N/NC(=O)c2ccccc2Nc2ccnc(C(F)(F)F)c2)c(O)c1	22.3%
COc1cc2ncnc(Nc3ccc(S(=O)(=O)Nc4cc(C)on4)cc3)c2cc1OCCCN1CCOCC1	84.4%
COc1ccc(-c2cc(-c3ccc(N(C)C)cc3)nc(NC(=O)c3cccnc3)n2)cc1	85.6%
CC(=O)/C(Br)=C/c1ccc(Br)o1	44.8%
N#CC1=C(N)Oc2c(ccc3cccnc23)C1c1ccccc1 (stereo unspecified)	50.4%
CCCS(=O)(=O)Nc1cccc(Nc2ncnc3cc(NC(=O)CCl)ccc23)c1Cl	-41.8% (active)
COC(=O)c1nc(-c2ccc(C)cc2)oc1N1CCOCC1	87.3%
